Test results from PubChem BioAssay (NCI).
About 83,000 compounds went through this panel and 20% of them were active in at least one assay; those are over-represented in the sample as a whole.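 Percent growth is the endpoint: 0 to 100 indicates growth inhibition (40 means 60% inhibition), 0 means no net growth, and negative values indicate cell death.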 Unmarked numbers belong to inactive results. Active and inactive are the calls of the source. Rule for the calls: active = growth percent below 10; inactive = the rest.

system: MDA-MB-468 breast; assay: NCI-60 one-dose screen, 48 h (100 = growth as untreated, 0 = no growth, -100 = all killed); conditions: 10 µM unless noted

SMILES | growth
COc1cc(C2CC(c3ccc(Nc4nc(NCCO)nc(Nc5ccc(Cl)cc5)n4)cc3)=Nc3c(N)nc(N)nc3N2)cc(OC)c1OC (stereo not drawn) | 58.6%
COc1cc(C(=O)/C=C/c2ccc(OCCCCCC[P+](c3ccccc3)(c3ccccc3)c3ccccc3)cc2)cc(OC)c1OC | -58.6% (active)
C=C1C(=O)O[C@H]2[C@H]1CC/C(Cn1cc(-c3ccccc3C(F)(F)F)nn1)=C\CC[C@@]1(C)O[C@@H]21 | -56.1% (active)
